Results on seven compounds are retold here after PubChem BioAssay (EPA / NIEHS).

Records with an inconclusive call do not appear. The source made the active and inactive calls. The calls were made as follows, unless noted: active = hit-call score of the fitted dose curve at least 0.9, where 1 is the maximum; inactive = score below 0.9.

The target in experiment [1] is human Retinoid X Receptor beta (RXRb), RXRB (gene 6257) (UniProt P28702). Briefly: ATG_RXRb_TRANS: Attagene TRANS-FACTORIAL HepG2 Assay for human Retinoid X Receptor beta (RXRb) (AID 2283013; active = hit-call score of the fitted dose curve at least 0.9, where 1 is the maximum). In outline:
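After a 24 h incubation with test chemical, transfected HepG2 cells carrying NR-Gal4 fusions and GAL4-UAS reporter transcription units yield RNA whose reporter cDNA is FAM-labelled, HpaI-cut and sized by capillary electrophoresis; increases over DMSO are scored.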

The target in experiment [2] is human Thyroid Receptor alpha (THRa1), THRA (gene 7067) (UniProt P10827). Nature of the experiment: ATG_THRa1_TRANS: Attagene TRANS-FACTORIAL HepG2 Assay for human Thyroid Receptor alpha (THRa1) (AID 2283014; active = hit-call score of the fitted dose curve at least 0.9, where 1 is the maximum). In outline:
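Reporter transcript induction, read by capillary electrophoresis of 6-FAM-labelled RT-PCR products, reflects activity of a transfected THRa1-Gal4 fusion in HepG2 liver cells. Cells were dosed for 24 h; activity was fitted in the positive direction against DMSO.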

Read-out in experiment [3]: E-selectin (Homo sapiens) (UniProt P16581)
Nature of the experiment: BSK_3C_Eselectin: BioMAP Diversity Plus: 3C Assay for Eselectin Biomarker Activity (AID 2283015).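 As to outcome: cell surface E-selectin protein quantified by ELISA 24 h after dosing.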 The note with it: primary human endothelial cells (HUVEC); actives raise or lower the signal. A digest of the protocol:
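ELISA read-out of E-selectin on endothelial monolayers after 24 h chemical treatment. Human umbilical vein primary cells served as the system, with DMSO defining baseline activity for bidirectional fitting.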

Read-out in experiment [4]: Interleukin-1 alpha (IL1a), IL1A (gene 3552)
Briefly: BSK_BE3C_IL1a: BioMAP Diversity Plus: BE3C Assay for Interleukin-1 alpha (IL1a) Biomarker Activity (AID 2283016). Particulars: primary human bronchial epithelial cells; actives raise or lower the signal. In outline:
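Measured in human lung primary bronchial epithelial cells: IL-1a by ELISA at 24 h after dosing, with bidirectional fitting against DMSO.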

Read-out in experiment [5]: Monocyte Chemoattractant Protein-1 (MCP1), CCL2 (gene 6347)
Nature of the experiment: BSK_3C_MCP1: BioMAP Diversity Plus: 3C Assay for Monocyte Chemoattractant Protein-1 (MCP1) Biomarker Activity (AID 2283017). The note with it: primary human endothelial cells (HUVEC); actives raise or lower the signal. In outline: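 ELISA read-out of MCP-1 from human umbilical vein endothelial cell cultures harvested 24 h post-dosing. Gain or loss of signal was fitted relative to DMSO.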

Read-out in experiment [6]: Monocyte Chemoattractant Protein-1 (MCP1), CCL2 (gene 6347)
Briefly: BSK_4H_MCP1: BioMAP Diversity Plus: 4H Assay for Monocyte Chemoattractant Protein-1 (MCP1) Biomarker Activity (AID 2283018). Particulars: primary human endothelial cells (HUVEC); actives raise or lower the signal. A digest of the protocol: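 Primary human umbilical vein endothelium is exposed to chemical for 24 h before MCP-1 is assayed by ELISA. Concentration-response fitted bidirectionally relative to DMSO.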

Read-out in experiment [7]: Human Leukocyte Antigen - DR isotype (HLADR), HLA-DRA (gene 3122)
Nature of the experiment: BSK_3C_HLADR: BioMAP Diversity Plus: 3C Assay for Human Leukocyte Antigen - DR isotype (HLADR) Biomarker Activity (AID 2283019). The note with it: primary human endothelial cells (HUVEC); actives raise or lower the signal. A digest of the protocol: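 ELISA readout of surface HLA-DR on human umbilical vein endothelium, taken 24 h after chemical treatment. Gain- and loss-of-signal were both fitted relative to DMSO.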

Read-out in experiment [8]: Interleukin-8 (IL8), CXCL8 (gene 3576)
Nature of the experiment: BSK_3C_IL8: BioMAP Diversity Plus: 3C Assay for Interleukin-8 (IL8) Biomarker Activity (AID 2283020). Particulars: primary human endothelial cells (HUVEC); actives raise or lower the signal. A digest of the protocol:
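Using DMSO-treated wells as the baseline, bidirectional curve fitting was applied to ELISA-measured IL-8 from human umbilical vein endothelial cultures sampled 24 h after compound addition.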

Read-out in experiment [9]: Monokine induced gamma interferon (MIG), CXCL9 (gene 4283)
Briefly: BSK_3C_MIG: BioMAP Diversity Plus: 3C Assay for Monokine induced gamma interferon (MIG) Biomarker Activity (AID 2283021).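 As to AC50: MIG protein level measured by immunoassay in the treated endothelial cultures.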 The note with it: primary human endothelial cells (HUVEC); actives raise or lower the signal. A digest of the protocol: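 ELISA-measured MIG in dosed HUVEC 3C cultures at 24 h, analysed by bidirectional fitting with DMSO defining baseline activity.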

For experiment [10], the target named is human Vitamin D Receptor (VDR), VDR (gene 7421) (UniProt P11473). Briefly: ATG_VDR_TRANS: Attagene TRANS-FACTORIAL HepG2 Assay for human Vitamin D Receptor (VDR) (AID 2283022; active = hit-call score of the fitted dose curve at least 0.9, where 1 is the maximum). A digest of the protocol: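 Steps: transfect HepG2 with GAL4-UAS-driven reporter constructs; dose compounds 24 h; isolate RNA, reverse-transcribe, PCR-amplify with 6-FAM-labelled primer extension and HpaI digestion; quantify fragments by capillary electrophoresis relative to DMSO.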

Experiment [11] is described as follows: BSK_3C_SRB: Viability Assessment in the BioMAP Diversity Plus: 3C Assay (AID 2283023).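 Also: fitted both ways against DMSO so a hit may be signal rise or drop.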 The note with it: primary human endothelial cells (HUVEC). In outline: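 Absorbance at 560 nm of sulforhodamine B-stained (0.1%) total protein served as a cytotoxicity readout in human umbilical vein endothelial cells, 24 h after chemical treatment. Signal was fitted bidirectionally relative to DMSO.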

A short description of experiment [12]: BSK_3C_Vis: BioMAP Diversity Plus: 3C Assay for Morphology Visualization (AID 2283025).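 Also: fitted both ways so gain or loss versus DMSO counts.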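 As to AC50: light microscopy image of cell morphology used as background control.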 The note with it: primary human endothelial cells (HUVEC). In outline: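 Light-microscopy morphology readout, 24 h exposure, human primary umbilical vein endothelium; analysed relative to DMSO with bidirectional fitting.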
Read-out in experiment [13]: Pselectin, SELP (gene 6403)
Briefly: BSK_4H_Pselectin: BioMAP Diversity Plus: 4H Assay for Pselectin Biomarker Activity (AID 2283026). Particulars: primary human endothelial cells (HUVEC); actives raise or lower the signal. A digest of the protocol:
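Bidirectional fits against DMSO gave the endpoint. Cells: primary human umbilical vein endothelium, chemical-treated for 24 h before ELISA detection of P-selectin.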

Experiment [14] in a line: BSK_4H_SRB: Viability Assessment in the BioMAP Diversity Plus: 4H Assay (AID 2283027).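 Also: cells exposed to compound for 24 h before staining.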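 As to AC50: curves fitted both ways versus DMSO so AC50 may be loss or gain.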 The note with it: primary human endothelial cells (HUVEC). A digest of the protocol:
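Cytotoxicity read-out in primary human endothelial cells: after 24 h compound exposure, cells were TCA-fixed (10%), stained with 0.1% SRB and absorbance taken at 560 nm. Values fitted in both directions relative to DMSO.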

The nature of experiment [15]: BSK_BE3C_SRB: Viability Assessment in the BioMAP Diversity Plus: BE3C Assay (AID 2283028). The note with it: primary human bronchial epithelial cells. In outline: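 Cells (human bronchial epithelial, primary) are treated with chemicals, and after 24 h the parallel cultures are fixed in 10% TCA. These are then stained with 0.1% SRB and read at 560 nm. Gain or loss of signal is fitted relative to DMSO.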

Read-out in experiment [16]: Thrombomodulin, THBD (gene 7056)
Briefly: BSK_3C_Thrombomodulin: BioMAP Diversity Plus: 3C Assay for Thrombomodulin Biomarker Activity (AID 2283029). Particulars: primary human endothelial cells (HUVEC); actives raise or lower the signal. In outline:
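In a multiplexed primary-cell system, human umbilical vein endothelium received chemical and was assayed 24 h later for thrombomodulin by ELISA. Parallel cultures were SRB-stained (0.1% SRB after 10% TCA fixation, read at 560 nm) to flag cytotoxicity.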

Read-out in experiment [17]: Urokinase-type plasminogen activator receptor (uPAR), PLAUR (gene 5329)
Briefly: BSK_4H_uPAR: BioMAP Diversity Plus: 4H Assay for Urokinase-type plasminogen activator receptor (uPAR) Biomarker Activity (AID 2283030). Particulars: primary human endothelial cells (HUVEC); actives raise or lower the signal. A digest of the protocol:
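Cell-surface uPAR ELISA signal, measured 24 h after dosing human umbilical vein endothelial cells, was analyzed with bidirectional fitting relative to DMSO. Parallel SRB staining of total protein tracked overt cytotoxicity.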

Read-out in experiment [18]: Vascular endothelial growth factor receptor 2 (Homo sapiens) (UniProt P35968)
Briefly: BSK_4H_VEGFRII: BioMAP Diversity Plus: 4H Assay for Vascular endothelial growth factor receptor 2 (VEGFR2) Biomarker Activity (AID 2283031).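 As to AC50: cell-surface VEGFR2 protein level quantified by ELISA.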 Particulars: primary human endothelial cells (HUVEC); actives raise or lower the signal. A digest of the protocol: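 ELISA read-out of VEGFRII in primary human umbilical vein endothelium, taken 24 h after chemical treatment. Responses are expressed relative to DMSO, with bidirectional fitting.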

The target of experiment [19] is Retinoic acid receptor RXR-alpha (Homo sapiens) (UniProt P19793). Nature of the experiment: ATG_RXRa_TRANS: Attagene TRANS-FACTORIAL HepG2 Assay for human Retinoid X Receptor alpha (RXRa) (AID 2283012; active = hit-call score of the fitted dose curve at least 0.9, where 1 is the maximum). A digest of the protocol: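 Chimeric NR-GAL4 trans-activation in HepG2, 24 h treatment; reporter transcripts quantified by fluorescence on capillary electrophoresis, analysed for upward change from DMSO.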

Read-out in experiment [20]: Matrix Metallopeptidase 1 (MMP1), MMP1 (gene 4312)
Nature of the experiment: BSK_BE3C_MMP1: BioMAP Diversity Plus: BE3C Assay for Matrix Metallopeptidase 1 (MMP1) Biomarker Activity (AID 2283024). Particulars: primary human bronchial epithelial cells; actives raise or lower the signal. A digest of the protocol:
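In this multiplexed primary-cell system, human bronchial epithelium received chemicals for 24 h before an ELISA for MMP1. Values reflect bidirectional fits normalised to the DMSO baseline.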

human Retinoid X Receptor beta (RXRb), RXRB (gene 6257), sequence (P28702 whole entry, looked up, the tested form may be a part): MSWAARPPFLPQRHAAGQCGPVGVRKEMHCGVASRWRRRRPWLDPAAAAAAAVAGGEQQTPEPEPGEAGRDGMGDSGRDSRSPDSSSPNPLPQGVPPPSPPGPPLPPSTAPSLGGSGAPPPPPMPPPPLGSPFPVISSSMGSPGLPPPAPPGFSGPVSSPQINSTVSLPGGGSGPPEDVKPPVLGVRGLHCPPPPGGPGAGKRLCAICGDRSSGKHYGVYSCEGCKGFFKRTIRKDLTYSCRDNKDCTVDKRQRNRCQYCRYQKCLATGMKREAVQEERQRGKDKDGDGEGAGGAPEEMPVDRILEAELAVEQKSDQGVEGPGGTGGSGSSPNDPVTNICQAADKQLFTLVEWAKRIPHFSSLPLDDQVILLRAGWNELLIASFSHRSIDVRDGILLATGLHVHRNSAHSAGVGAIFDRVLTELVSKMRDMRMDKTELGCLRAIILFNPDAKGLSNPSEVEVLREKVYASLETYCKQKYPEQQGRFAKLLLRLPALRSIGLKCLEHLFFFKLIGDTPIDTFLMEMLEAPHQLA
human Thyroid Receptor alpha (THRa1), THRA (gene 7067), sequence (P10827 whole entry, looked up, the tested form may be a part): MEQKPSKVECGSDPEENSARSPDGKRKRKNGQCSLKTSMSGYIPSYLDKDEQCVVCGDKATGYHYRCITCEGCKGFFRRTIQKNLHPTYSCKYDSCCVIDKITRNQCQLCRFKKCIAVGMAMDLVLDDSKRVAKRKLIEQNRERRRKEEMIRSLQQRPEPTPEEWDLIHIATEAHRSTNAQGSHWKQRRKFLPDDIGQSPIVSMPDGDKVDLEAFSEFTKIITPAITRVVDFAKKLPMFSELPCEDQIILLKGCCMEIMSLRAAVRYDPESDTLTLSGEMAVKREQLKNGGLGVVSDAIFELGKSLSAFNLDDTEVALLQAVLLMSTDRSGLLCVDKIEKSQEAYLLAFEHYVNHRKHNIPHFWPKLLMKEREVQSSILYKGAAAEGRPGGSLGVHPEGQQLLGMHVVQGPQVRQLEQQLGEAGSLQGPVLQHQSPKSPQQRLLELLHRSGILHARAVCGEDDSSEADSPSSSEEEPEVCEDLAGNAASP
human Vitamin D Receptor (VDR), VDR (gene 7421), sequence (P11473 whole entry, looked up, the tested form may be a part): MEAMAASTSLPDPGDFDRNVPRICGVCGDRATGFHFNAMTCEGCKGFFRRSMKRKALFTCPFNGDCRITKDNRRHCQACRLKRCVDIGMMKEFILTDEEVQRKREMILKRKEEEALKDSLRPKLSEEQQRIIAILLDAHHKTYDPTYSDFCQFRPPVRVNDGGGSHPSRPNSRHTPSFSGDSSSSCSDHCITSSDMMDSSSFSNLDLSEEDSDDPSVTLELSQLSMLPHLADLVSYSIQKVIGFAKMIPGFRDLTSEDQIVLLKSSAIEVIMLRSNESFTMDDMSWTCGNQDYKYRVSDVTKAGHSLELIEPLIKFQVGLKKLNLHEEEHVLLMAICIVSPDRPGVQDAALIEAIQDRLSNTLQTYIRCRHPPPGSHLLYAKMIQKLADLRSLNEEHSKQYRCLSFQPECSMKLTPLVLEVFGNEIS
E-selectin (Homo sapiens), sequence (P16581 whole entry, looked up): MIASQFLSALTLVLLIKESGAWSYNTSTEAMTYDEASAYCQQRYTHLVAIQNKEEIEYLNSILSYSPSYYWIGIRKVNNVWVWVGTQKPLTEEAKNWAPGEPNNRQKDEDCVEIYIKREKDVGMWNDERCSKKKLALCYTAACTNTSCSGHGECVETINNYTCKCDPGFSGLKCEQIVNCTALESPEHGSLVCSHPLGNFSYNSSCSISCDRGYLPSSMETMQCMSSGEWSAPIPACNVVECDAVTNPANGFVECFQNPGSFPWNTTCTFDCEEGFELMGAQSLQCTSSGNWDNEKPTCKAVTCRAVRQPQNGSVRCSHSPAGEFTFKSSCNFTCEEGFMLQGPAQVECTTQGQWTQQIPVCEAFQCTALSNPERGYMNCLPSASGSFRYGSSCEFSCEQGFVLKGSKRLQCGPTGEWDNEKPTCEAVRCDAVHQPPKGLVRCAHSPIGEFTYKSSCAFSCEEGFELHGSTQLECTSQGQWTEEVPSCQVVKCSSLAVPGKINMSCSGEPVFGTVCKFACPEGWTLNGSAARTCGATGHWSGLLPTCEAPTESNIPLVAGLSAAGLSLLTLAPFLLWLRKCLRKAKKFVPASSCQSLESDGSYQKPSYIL
Retinoic acid receptor RXR-alpha (Homo sapiens), sequence (P19793 whole entry, looked up, the tested form may be a part): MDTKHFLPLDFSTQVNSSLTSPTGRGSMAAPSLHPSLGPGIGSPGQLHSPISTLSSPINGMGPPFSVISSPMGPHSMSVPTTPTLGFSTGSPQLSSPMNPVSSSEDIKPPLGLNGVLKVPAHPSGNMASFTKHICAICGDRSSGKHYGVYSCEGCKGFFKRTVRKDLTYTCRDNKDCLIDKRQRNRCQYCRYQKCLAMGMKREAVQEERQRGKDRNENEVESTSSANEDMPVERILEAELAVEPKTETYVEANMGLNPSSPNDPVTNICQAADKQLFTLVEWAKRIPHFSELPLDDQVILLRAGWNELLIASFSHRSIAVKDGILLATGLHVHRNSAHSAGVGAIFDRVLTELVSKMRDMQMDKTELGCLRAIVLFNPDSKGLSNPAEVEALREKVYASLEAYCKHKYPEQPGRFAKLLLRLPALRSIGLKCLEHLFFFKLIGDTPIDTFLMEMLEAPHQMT

With `COC(=O)c1ccccc1N`, the compound was called inactive in experiment [1], in [2], in [3], in [4], in experiment [5] and in [6]. In addition, the outcome in experiment [7], in experiment [8], in experiment [9], in experiment [10], in experiment [11] and in experiment [12] was inactive. Further, the outcome in experiment [13], in experiment [14], in experiment [15], in experiment [16], in experiment [17] and in experiment [18] was inactive.
In the case of `N#CC(Br)Br`, the compound was classed as inactive in experiment [19], in experiment [1], in [3], in experiment [4], in experiment [5] and in [6]. In addition, the result in [7], in experiment [8], in experiment [9], in experiment [11], in [20] and in experiment [12] was inactive. In addition, the outcome in experiment [13], in [14], in [15], in experiment [17] and in [18] was inactive.
Turning to `OCCCl`, the call in experiment [1], in experiment [2], in [3], in experiment [4], in experiment [5] and in experiment [6] was inactive. Moreover, the outcome in [7], in experiment [8], in [9], in [10], in [11] and in experiment [20] was inactive. For the same compound, the outcome in experiment [12], in experiment [13], in [14], in experiment [15], in [17] and in [18] was inactive.
As usually defined, the AC50 is the concentration at which the activity in the assay is half-maximal. Consider `ClC1=C(Cl)C2(Cl)C3C(Cl)C=CC3C1(Cl)C2(Cl)Cl` (stereo not drawn), for which the call in experiment [19], in [1], in experiment [15] and in experiment [16] was inactive. For the same compound, the AC50 is 26.8 µM (active) in experiment [3]; 28.6 µM (active) in experiment [4]; 30 µM (active) in [5]; 24.1 µM (active) in [6]; 22.7 µM (active) in [7]; 32.7 µM (active) in experiment [8]. The AC50 is 35.7 µM (active) in [9]; 28.7 µM (active) in experiment [11]; 37.3 µM (active) in experiment [12]; 28.5 µM (active) in experiment [13]; 33.4 µM (active) in experiment [14]; 20 µM (active) in experiment [18].
In the case of `CC(C)(C)OOC(C)(C)CCC(C)(C)OOC(C)(C)C`, the result in [19], in [3], in [4], in experiment [5], in experiment [6] and in [7] was inactive. Also, the outcome in [8], in [9], in [11], in experiment [12], in [13] and in experiment [14] was inactive. Besides, the result in [15], in experiment [17] and in experiment [18] was inactive. For the same compound, the AC50 in [1] is 16.4 µM (active).
`Nc1ccc(Cc2ccc(N)cc2)cc1`: the outcome in experiment [19], in experiment [2], in experiment [3], in [4], in experiment [5] and in experiment [6] was inactive. The result in experiment [7], in experiment [8], in [9], in experiment [10], in experiment [11] and in experiment [20] was inactive. In addition, the result in experiment [12], in [13], in experiment [14], in [15] and in [18] was inactive.
`CCCCCCCCOC(=O)c1ccc(C(=O)OCCCCCCCC)c(C(=O)OCCCCCCCC)c1`: the compound was called inactive in experiment [19], in experiment [3], in experiment [4], in [5], in [6] and in experiment [7]. The outcome in [8], in experiment [9], in [11], in [12], in experiment [13] and in [14] was inactive. The outcome in experiment [15], in experiment [16] and in [18] was inactive. Moreover, in experiment [1], the AC50 is 65.4 µM (active).
